Several values for one entry are separate records, joined by “and”; a condition that tells them apart may be missing. Identical values can stand only once. Hit rate of the full screen: of about 5,500 compounds, about 2,000 (36%) were called active. Another 18% or so got no clear call; they are omitted. No stated cut-off is given here; in the data, active means normalized growth mostly below about 0.91 (no sharp cut-off); inconclusive means no clear call, values can overlap the other calls; inactive means mostly above about 0.92. The list shows a part of the results.
Assay: chemical genetic growth profiling, strain panel (AID 1159580);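 further: tested at 20 µM; growth read once vehicle control cultures reached saturation at 30 °C; 1 = growth at the plate median or of vehicle wells; lower values mean less growth of the strain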
Details: S. cerevisiae deletion strains, growth OD

Measured: normalized growth

CNC(C)(C)Cc1ccccc1
inactive: locus YAL013W, strain DEP1, active compounds read low 1.01 | locus YAL021C, strain ccr4, active compounds read low 0.997 | locus YAL026C, strain drs2, active compounds read low 1.01 | locus YAL030W, strain snc1, active compounds read low 1.01 | locus YBL061C, strain skt5, active compounds read low 1.02 | locus YBR009C, strain hhf1, active compounds read low 1.02 | locus YBR021W, strain FUR4, active compounds read low 1.01 | locus YBR023C, strain chs3, active compounds read low 1.02 | locus YBR171W, strain sec66, active compounds read low 1.02 | locus YBR229C, strain ROT2, active compounds read low 1.01 | locus YBR231C, strain swc5, active compounds read low 1.02 | locus YBR279W, strain paf1, active compounds read low 1.01 | locus YCL011C, strain gbp2, active compounds read low 1.02 | locus YCL016C, strain dcc1, active compounds read low 1.02 | locus YCL029C, strain bik1, active compounds read low 1 | locus YCL061C, strain MRC1, active compounds read low 1.01 | locus YCL069W, strain vba3, active compounds read low 1.01 | locus YCR088W, strain abp1, active compounds read low 1.01 | locus YDL005C, strain med2, active compounds read low 1.02 | locus YDL035C, strain GPR1, active compounds read low 1.02 | locus YDL040C, strain nat1, active compounds read low 1.01 | locus YDL074C, strain BRE1, active compounds read low 0.988 | locus YDL101C, strain DUN1, active compounds read low 1.01 | locus YDL134C, strain PPH21, active compounds read low 1.02 | locus YDL185W, strain tfp1, active compounds read low 1.01 | locus YDL192W, strain arf1, active compounds read low 1 | locus YDR001C, strain nth1, active compounds read low 1 | locus YDR069C, strain doa4, active compounds read low 1.02 | locus YDR101C, strain arx1, active compounds read low 1.02 | locus YDR137W, strain rgp1, active compounds read low 0.958 | locus YDR150W, strain NUM1, active compounds read low 1 | locus YDR159W, strain sac3, active compounds read low 1 | locus YDR162C, strain NBP2, active compounds read low 1.02 | locus YDR195W, strain ref2 1.02 | locus YDR297W, strain sur2, active compounds read low 1.02 | locus YDR318W, strain mcm21, active compounds read low 1.02 | locus YDR334W, strain swr1, active compounds read low 0.991 | locus YDR335W, strain msn5, active compounds read low 1.01 | locus YDR388W, active compounds read low 1.01 | locus YDR392W, strain spt3, active compounds read low 1.01 | locus YDR502C, strain sam2, active compounds read low 0.993 | locus YEL003W, strain gim4, active compounds read low 1.01 | locus YEL037C, strain rad23, active compounds read low 1.01 | locus YEL061C, strain CIN8 (second series), active compounds read low 1 | locus YEL061C, strain CIN8, active compounds read low 1 | locus YER015W, strain faa2, active compounds read low 1.02 | locus YER016W, strain bim1, active compounds read low 1.01 | locus YER110C, active compounds read low 0.999 | locus YER111C, strain swi4, active compounds read low 0.988 | locus YER155C, strain BEM2 (second series), active compounds read low 0.996 | locus YER155C, strain BEM2, active compounds read low 1.01 | locus YER167W, strain BCK2, active compounds read low 1.03 | locus YFR010W, strain ubp6, active compounds read low 1.02 | locus YGL078C, strain dbp3, active compounds read low 0.998 | locus YGL086W, strain mad1, active compounds read low 0.997 | locus YGL167C, strain pmr1, active compounds read low 1.01 | locus YGL173C, strain kem1, active compounds read low 1.02 | locus YGL227W, strain vid30, active compounds read low 1.02 | locus YGL240W, strain doc1, active compounds read low 1.02 | locus YGL248W, strain PDE1, active compounds read low 0.996 | locus YGL253W, strain hxk2, active compounds read low 1.03 | locus YGR078C, strain PAC10, active compounds read low 0.994 | locus YGR135W, strain pre9, active compounds read low 1.03 | locus YGR252W, strain gcn5, active compounds read low 1 | locus YHR013C, strain ard1, active compounds read low 1.04 | locus YHR027C, strain rpn1, active compounds read low 1.02 | locus YHR030C, strain SLT2, active compounds read low 1.01 and 1.04 | locus YHR079C, strain IRE1 (second series), active compounds read low 1 | locus YHR079C, strain IRE1, active compounds read low 1.04 | locus YHR094C, strain hxt1, active compounds read low 1 | locus YHR129C, strain ARP1, active compounds read low 1.01 | locus YHR142W, strain chs7, active compounds read low 1.01 | locus YHR200W, strain rpn10, active compounds read low 1.01 | locus YIL066C, strain RNR3, active compounds read low 1 | locus YIL073C, strain SPO22, active compounds read low 1.06 | locus YIL125W, strain kgd1, active compounds read low 0.996 | locus YIR030C, strain dcg1, active compounds read low 1.01 | locus YJL092W, strain hpr5, active compounds read low 1.01 | locus YJL095W, strain BCK1 (second series), active compounds read low 1.01 | locus YJL095W, strain BCK1, active compounds read low 0.99 and 1.04 | locus YJL115W, strain asf1, active compounds read low 1.01 | locus YJL129C, strain trk1, active compounds read low 0.983 | locus YJL134W, strain LCB3, active compounds read low 1.01 | locus YJL154C, strain vps35, active compounds read low 1 | locus YJL164C, strain tpk1, active compounds read low 1.02 | locus YJL166W, strain qcr8, active compounds read low 1.02 | locus YJL168C, strain set2, active compounds read low 1 | locus YJL187C, strain SWE1 (second series), active compounds read low 0.986 | locus YJL187C, strain SWE1, active compounds read low 1.02

From PubChem BioAssay AID1159580 (chemical genetic matrix, 2015)
